These results are taken from PubChem BioAssay (NCI).

Compounds without any hit were thinned out: in the full panel of roughly 83,000, 20% have a hit.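 Cell lines were cultured in 96-well plates, exposed to a single compound concentration, and assessed for percent growth 48 hours later.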 Values without a mark were called inactive. Activity calls are given as the source filed them. How the source made its calls: active means growth percent below 10; inactive means the rest.

Some test systems named below: NCI-H23 lung; NCI-H226 lung; NCI-H322M lung; HOP-62 NSCLC; NCI-H460 lung; NCI-H522 lung; A549/ATCC NSCLC; 786-0 renal; COLO 205 colon; DU-145 prostate.
Common to all, as to experiment: NCI-60 one-dose screen, 48 h (100 = growth as untreated, 0 = no growth, -100 = all killed)
Settings in all cases: 10 µM

Turning to `Cc1ccc(Nc2cc(C)nc(NCCCNc3ccnc4cc(Cl)ccc34)n2)cc1`, the growth with NCI-H23 lung is 17.6%; in the experiment on NCI-H226 lung, 48.5%; in the experiment with NCI-H322M lung, -31.8% (active); in the experiment on HOP-62 NSCLC, -12.4% (active); in the experiment with NCI-H460 lung, -45.4% (active); with NCI-H522 lung it was -83.5% (active). The growth in the experiment with A549/ATCC NSCLC was -69.3% (active); with 786-0 renal, -100% (active); in the experiment with COLO 205 colon, -88.2% (active); with DU-145 prostate it was -17.8% (active).
On to `Fc1ccc(-c2nnc(-c3c(-c4ccc(F)cc4)nc4ccccn34)o2)cc1`, for which the growth in the experiment on NCI-H23 lung was 69%; in the experiment with NCI-H226 lung, 84.2%; with NCI-H322M lung, 105%; in the experiment with HOP-62 NSCLC, 78.5%; in the experiment on NCI-H460 lung, 70%; in the experiment with NCI-H522 lung it was 25.9%. Besides, the growth was 72.4% with A549/ATCC NSCLC, 88.2% in the experiment on 786-0 renal, 79.5% with COLO 205 colon and 92.1% with DU-145 prostate.
As for `COc1ccc(-c2nn(-c3cccc(NC(=O)Nc4cc(C(F)(F)F)cc(C(F)(F)F)c4)c3)cc2-c2ccncc2)cc1Cl`, the growth was 5.1% (active) in the experiment with NCI-H23 lung; 24.2% in the experiment on NCI-H226 lung; 4.66% (active) with NCI-H322M lung; 3.91% (active) in the experiment on HOP-62 NSCLC; -3.36% (active) with NCI-H460 lung; -30% (active) in the experiment on NCI-H522 lung. Further, the growth in the experiment on A549/ATCC NSCLC was 0.691% (active); in the experiment on 786-0 renal, -12.8% (active); in the experiment with COLO 205 colon it was -88.9% (active); in the experiment on DU-145 prostate, 17.6%.
Regarding `COc1ccc(/C=C2/CN(C(=O)c3ccccc3F)C/C(=C\c3ccc(OC)cc3)C2=O)cc1`, the growth with NCI-H23 lung was 73.6%; with NCI-H226 lung, 57.8%; in the experiment on NCI-H322M lung it was 82.9%; with HOP-62 NSCLC, 75.8%; in the experiment with NCI-H460 lung it was 94%; in the experiment with NCI-H522 lung, 38.3%. Also, the growth in the experiment with A549/ATCC NSCLC was 63.2%; with 786-0 renal, 56.9%; with COLO 205 colon, 59.1%; in the experiment with DU-145 prostate, 42.1%.
Consider `COc1ccc(NC(=O)CSc2nc3ccccc3c(=O)n2CCc2ccccc2)cc1`, for which the growth was 92.2% with NCI-H23 lung; 93.9% in the experiment with NCI-H226 lung; 81.5% in the experiment with NCI-H322M lung; 48.3% in the experiment on HOP-62 NSCLC; 75.5% in the experiment with NCI-H460 lung; 105% in the experiment on NCI-H522 lung. Further, the growth with A549/ATCC NSCLC was 75.1%; in the experiment with 786-0 renal, 95.3%; in the experiment with COLO 205 colon, 95.5%; in the experiment on DU-145 prostate, 101%.
Consider `COc1ccc2c(c1)-c1c(c3cc(OC)ccc3n(CCN(C)C)c1=O)C2=O`, for which the growth with NCI-H23 lung is 7.11% (active); with NCI-H226 lung it was 22%; in the experiment with NCI-H322M lung, -14.4% (active); in the experiment on HOP-62 NSCLC, 15.3%; in the experiment with NCI-H460 lung, -4.73% (active); in the experiment with NCI-H522 lung, -11.5% (active). The growth was -18.7% (active) in the experiment with A549/ATCC NSCLC, 32.3% in the experiment on 786-0 renal, 14.7% in the experiment with COLO 205 colon and 5.1% (active) in the experiment on DU-145 prostate.
In the case of `CCCCOC(=O)Oc1ccc(C(=O)Oc2ccc(OCC)cc2)cc1`, the growth in the experiment on NCI-H23 lung is 99.9%; in the experiment with NCI-H226 lung, 92.7%; in the experiment with NCI-H322M lung, 98.6%; in the experiment with HOP-62 NSCLC it was 113%; with NCI-H460 lung, 106%; in the experiment with NCI-H522 lung it was 82.7%. In addition, the growth with A549/ATCC NSCLC is 85.6%; in the experiment with 786-0 renal, 96.7%; in the experiment on COLO 205 colon, 118%; with DU-145 prostate it was 97.7%.
On to `C#Cc1ccc(-n2c(/C=C/c3ccc(O)cc3)nc3ncccc3c2=O)cc1`, for which the growth was 82.8% with NCI-H23 lung; 58.7% in the experiment with NCI-H226 lung; 86.4% with NCI-H322M lung; 59.4% in the experiment on HOP-62 NSCLC; 92% in the experiment on NCI-H460 lung; 0.111% (active) in the experiment on NCI-H522 lung. The growth in the experiment with A549/ATCC NSCLC was 53.5%; in the experiment on 786-0 renal, 62.6%; in the experiment on COLO 205 colon, 110%; with DU-145 prostate it was 81.8%.
As for `COc1ccc(S(=O)(=O)NCCCNc2nccc(-c3c(-c4ccc(F)cc4)nc4sccn34)n2)cc1`, the growth in the experiment on NCI-H23 lung is 74.8%; in the experiment on NCI-H226 lung, 68.9%; with NCI-H322M lung, 52.7%; in the experiment with HOP-62 NSCLC it was 79.7%; with NCI-H460 lung, 36.3%; with NCI-H522 lung, 59.3%. For the same compound, the growth with A549/ATCC NSCLC is 32%; in the experiment with 786-0 renal, 72.4%; with COLO 205 colon, 26.9%; in the experiment on DU-145 prostate, 58.8%.
In the case of `Nc1c(C(=O)Nc2ccccc2Cl)sc2nc3c(cc12)C(=O)CCC3`, the growth in the experiment with NCI-H23 lung was 42.3%; in the experiment with NCI-H226 lung it was 75.9%; in the experiment with NCI-H322M lung, 37.9%; with HOP-62 NSCLC, 83.3%; in the experiment on NCI-H460 lung, 12.4%; with NCI-H522 lung it was 32.8%. The growth in the experiment with A549/ATCC NSCLC was 24.9%; in the experiment with 786-0 renal, 91.1%; in the experiment with COLO 205 colon it was 3.38% (active); in the experiment on DU-145 prostate it was 48.5%.
With `COc1cc(-c2nnc(-c3c(-c4ccc(F)cc4)nc4ccccn34)o2)cc(OC)c1OC`, the growth in the experiment on NCI-H23 lung is 80.8%; with NCI-H226 lung, 53.7%; in the experiment on NCI-H322M lung, 91.8%; in the experiment on HOP-62 NSCLC, 62.9%; with NCI-H460 lung it was 52.5%; in the experiment on NCI-H522 lung, 4.71% (active). Further, the growth with A549/ATCC NSCLC is 70.7%; with 786-0 renal, 64.7%; in the experiment on COLO 205 colon, 107%; in the experiment on DU-145 prostate, 77%.
With `C=C(NC(=O)C(=C)NC(=O)c1csc(C2=NC3c4csc(n4)C4NC(=O)c5csc(n5)C(C(C)(O)C(C)O)NC(=O)C5CSC(=N5)/C(=C/C)NC(=O)C(C(C)O)NC(=O)c5csc(n5)C3(CC2)NC(=O)C(C)NC(=O)C(=C)NC(=O)C(=C)NC(=O)C(C(C)C)NC2C=Cc3c(C(C)O)cc(nc3C2O)C(=O)OC4C)n1)C(N)=O` (stereo not given), the growth with NCI-H23 lung was 11.1%; with NCI-H226 lung, -26.3% (active); with NCI-H322M lung, 45.9%; with HOP-62 NSCLC, 2.24% (active); with NCI-H460 lung it was 1.43% (active); in the experiment on NCI-H522 lung, -39.1% (active). Besides, the growth with A549/ATCC NSCLC was 31.7%; in the experiment on 786-0 renal it was -10.4% (active); in the experiment with COLO 205 colon, -70.2% (active); in the experiment with DU-145 prostate, -23% (active).
As for `O=C(Nc1ccc(CO)cc1)c1ccccc1Nc1ccnc(C(F)(F)F)c1`, the growth in the experiment with NCI-H23 lung is 96.5%; in the experiment on NCI-H226 lung it was 105%; with NCI-H322M lung, 113%; with HOP-62 NSCLC it was 95.4%; in the experiment on NCI-H460 lung it was 103%; in the experiment on NCI-H522 lung it was 93.7%. For the same compound, the growth with A549/ATCC NSCLC is 99.5%; in the experiment on 786-0 renal, 102%; with COLO 205 colon, 104%; in the experiment with DU-145 prostate, 106%.
Regarding `N=C(N)c1ccc(-c2ccc(-c3ccco3)o2)cc1`, the growth in the experiment with NCI-H23 lung was 94.8%; with NCI-H226 lung, 77.8%; with NCI-H322M lung, 67%; in the experiment on HOP-62 NSCLC, 81.7%; with NCI-H460 lung, 62.8%; in the experiment on NCI-H522 lung, 95%. Moreover, the growth was 68.7% with A549/ATCC NSCLC, 79.9% in the experiment on 786-0 renal, -90.2% (active) in the experiment with COLO 205 colon and 88.2% with DU-145 prostate.
